Results filed as inconclusive are left out. Entries that show only a call come without a potency. Calls of active or inactive are those of the source. Unless noted, calls come from the whole dose curve; as a rule, active = well fitted curve in the direction sought with a large enough effect; inconclusive = small, poorly fitted or top-dose-only effect, or another doubt; inactive = no such curve, though single readings can be large; an effect the other way counts as inactive or inconclusive.
Target: Pyruvate kinase (Leishmania mexicana) (UniProt Q27686)
Assay: qHTS Validation Assay for Inhibitors of Leishmania Mexicana Pyruvate Kinase (AID 945)
Conditions: purified L. mexicana pyruvate kinase, enzyme activity, E451W mutant enzyme; series mostly up to 57.5 µM
How it was run: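 LmPYK E451W 0.2 nM; 0.5 mM PEP, 0.1 mM ADP, 7 mM MgCl2, 50 mM KCl, imidazole pH 7.2, 0.01% Tween 20, 0.05% BSA; 1 h RT; PKLight luminescence; DMSO-normalized.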

Chain of Pyruvate kinase (Leishmania mexicana) (Q27686 2-499 E452W): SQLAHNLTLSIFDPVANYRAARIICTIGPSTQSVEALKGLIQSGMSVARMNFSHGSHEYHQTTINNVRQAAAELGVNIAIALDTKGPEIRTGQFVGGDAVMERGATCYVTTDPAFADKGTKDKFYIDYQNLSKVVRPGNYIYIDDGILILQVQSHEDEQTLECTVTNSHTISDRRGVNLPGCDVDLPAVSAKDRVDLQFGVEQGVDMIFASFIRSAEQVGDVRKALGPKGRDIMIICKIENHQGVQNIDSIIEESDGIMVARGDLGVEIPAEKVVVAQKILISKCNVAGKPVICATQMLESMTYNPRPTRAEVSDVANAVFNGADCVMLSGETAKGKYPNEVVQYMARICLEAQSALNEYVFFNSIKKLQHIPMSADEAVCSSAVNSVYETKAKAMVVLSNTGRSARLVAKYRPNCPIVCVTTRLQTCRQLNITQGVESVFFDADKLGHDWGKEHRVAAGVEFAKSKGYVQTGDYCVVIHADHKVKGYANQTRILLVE

SMILES | Potency
CCCN(CCC)[C@H]1CCc2c(F)ccc(O)c2C1 | inactive
O=P(O)(O)C(Cl)(Cl)P(=O)(O)O | inactive
OCc1cnc[nH]1 | inactive
C[N+](C)(C)CC#CCOC(=O)Nc1cccc(Cl)c1 | inactive
Clc1cc(I)cc(Cl)c1NC1=NCCN1 | inactive
Cc1sc2ccccc2c1CC1=NCCN1 | inactive
CNC(=O)OCC[N+](C)(C)C | inactive
Cc1[nH]c2ccc(O)cc2c1CCN | inactive
N#CCCN | inactive
COc1ccc2[nH]c3c(c2c1)CCNC3 | inactive
NC(=O)c1cc(N2CC2)c([N+](=O)[O-])cc1[N+](=O)[O-] | inactive
O=[N+]([O-])c1cc(O)c(O)c([N+](=O)[O-])c1 | inactive
CCCN(CCC)C1Cc2cc(OC)c(OC)cc2C1 | inactive
C[N+](C)(C)CC#CCN1CCCC1=O | inactive
C[C@@H]1O[C@H](C[N+](C)(C)C)CS1 | inactive
COc1ccc2[nH]cc(CCN)c2c1 | inactive
Cc1c2ccncc2c(C)c2c1[nH]c1ccccc12 | inactive
O=C1C=CC(=O)C=C1 | inactive
O=S1(=O)N(CCN2CC=C(c3c[nH]c4cc(F)ccc34)CC2)c2cccc3c2N1CCC3 | inactive

Test system: not listed separately
Assay: MultiTox-Fluor Cytotoxicity Assay - LYMP1-001 - Dead Cells (AID 946);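 note: cells exposed to compound for 16 h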
Conditions: LYMP1-001 lymphoblastoid cells, dead-cell protease fluorescence; series mostly up to 92.2 µM
How it was run: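 AC50 from Hill fit of concentration-response; data normalized to DMSO (basal) and 15 uM tetraoctylammonium bromide (100%). LYMP1-001 lymphoblastoid cells, 2500/well, 16 hr compound at 37 C; dead-cell protease fluorescence, Ex/Em 485/520.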

SMILES | Potency
COc1ccc2c(c1OC)C(=O)OC2C1c2cc3c(cc2CCN1C)OCO3 (stereo not given) | inactive
O=C1CCO1 | inactive
O=C1C=CC(=O)C=C1 | inactive

Test system: not listed separately
Assay: MultiTox-Fluor Cytotoxicity Assay - LYMP1-001 - Live Cells (AID 947); note: potency is the fitted concentration of half-maximal effect
Conditions: LYMP1-001 lymphoblastoid cells, live-cell protease fluorescence viability; series mostly up to 92.2 µM

SMILES | Potency
COc1ccc2c(c1OC)C(=O)OC2C1c2cc3c(cc2CCN1C)OCO3 (stereo not given) | inactive
O=C1CCO1 | inactive
[Cl-].[Cl-].[Hg+2] | 31.6 µM (active)
O=C1C=CC(=O)C=C1 | inactive

Test system: not listed separately
Assay: Cell Viability - LYMP1-002 - Assay at 16 hr (AID 948); note: potency is the fitted concentration of half-maximal effect
Conditions: LYMP1-002 lymphoblastoid cell viability; series mostly up to 92.2 µM
How it was run: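 Seed 2500 LYMP1-002 cells per well in complete medium and hold 5 hr at 37 C. Add compound across a concentration series and incubate 16 hr at 37 C. Add CellTiter-Glo, wait 30 min at room temperature, read luminescence.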

SMILES | Potency
COc1ccc2c(c1OC)C(=O)OC2C1c2cc3c(cc2CCN1C)OCO3 (stereo not given) | inactive
O=C1CCO1 | inactive
[Cl-].[Cl-].[Hg+2] | 10 µM (active)
O=C1C=CC(=O)C=C1 | inactive

Target: Pyruvate kinase PKM (Homo sapiens) (UniProt P14618)
Assay: qHTS Assay for Activators of Human Muscle Pyruvate Kinase (AID 954; active = well fitted curve in the direction sought with a large enough effect, not every such curve was filed as active)
Conditions: purified human muscle pyruvate kinase, luciferase-coupled luminescence, 1 h; series mostly up to 57.5 µM
How it was run: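 Luminescence from a luciferase ATP-detection/stop reagent reported PKM2 activity. Reactions contained 0.1 nM purified human enzyme, 0.5 mM PEP, 0.1 mM ADP and 7 mM MgCl2 at pH 7.2, run 1 h at RT.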

Chain of Pyruvate kinase PKM (Homo sapiens) (P14618 whole entry, looked up): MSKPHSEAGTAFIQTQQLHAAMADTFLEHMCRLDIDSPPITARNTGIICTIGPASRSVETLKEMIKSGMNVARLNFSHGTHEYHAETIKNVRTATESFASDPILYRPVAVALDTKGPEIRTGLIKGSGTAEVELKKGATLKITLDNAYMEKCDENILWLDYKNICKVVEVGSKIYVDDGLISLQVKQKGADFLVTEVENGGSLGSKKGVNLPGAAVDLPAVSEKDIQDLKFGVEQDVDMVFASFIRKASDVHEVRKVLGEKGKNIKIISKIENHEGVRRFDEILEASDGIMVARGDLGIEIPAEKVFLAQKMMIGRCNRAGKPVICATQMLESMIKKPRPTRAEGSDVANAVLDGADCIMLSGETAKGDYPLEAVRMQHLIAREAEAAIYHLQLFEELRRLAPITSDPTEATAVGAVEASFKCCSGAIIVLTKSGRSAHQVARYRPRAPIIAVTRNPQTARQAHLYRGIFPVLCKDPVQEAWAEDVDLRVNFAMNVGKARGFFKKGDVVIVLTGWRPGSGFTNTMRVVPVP

SMILES | outcome
CCCN(CCC)[C@H]1CCc2c(F)ccc(O)c2C1 | inactive
O=P(O)(O)C(Cl)(Cl)P(=O)(O)O | inactive
OCc1cnc[nH]1 | inactive
C[N+](C)(C)CC#CCOC(=O)Nc1cccc(Cl)c1 | inactive
Clc1cc(I)cc(Cl)c1NC1=NCCN1 | inactive
Cc1sc2ccccc2c1CC1=NCCN1 | inactive
CNC(=O)OCC[N+](C)(C)C | inactive
Cc1[nH]c2ccc(O)cc2c1CCN | inactive
N#CCCN | inactive
COc1ccc2[nH]c3c(c2c1)CCNC3 | inactive
NC(=O)c1cc(N2CC2)c([N+](=O)[O-])cc1[N+](=O)[O-] | inactive
O=[N+]([O-])c1cc(O)c(O)c([N+](=O)[O-])c1 | inactive
CCCN(CCC)C1Cc2cc(OC)c(OC)cc2C1 | inactive
C[N+](C)(C)CC#CCN1CCCC1=O | inactive
C[C@@H]1O[C@H](C[N+](C)(C)C)CS1 | inactive
COc1ccc2[nH]cc(CCN)c2c1 | inactive
Cc1c2ccncc2c(C)c2c1[nH]c1ccccc12 | inactive
O=C1C=CC(=O)C=C1 | inactive
O=S1(=O)N(CCN2CC=C(c3c[nH]c4cc(F)ccc34)CC2)c2cccc3c2N1CCC3 | inactive

Test system: not listed separately
Assay: MultiTox-Fluor Cytotoxicity Assay - LYMP1-002 - Live Cells (AID 955);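 note: cells exposed to compound for 16 hours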; note: potency is the fitted concentration of half-maximal effect
Conditions: LYMP1-002 lymphoblastoid live-cell protease fluorescence viability; series mostly up to 46.1 µM
How it was run: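 Human lymphoblastoid LYMP1-002 cells, 2500/well, treated 16 h at 37 C in complete medium. Live-cell protease activity via GF-AFC fluorescence (Ex/Em 405/510) after 60 min reagent incubation; AC50 from Hill fits.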

SMILES | Potency
COc1ccc2c(c1OC)C(=O)OC2C1c2cc3c(cc2CCN1C)OCO3 (stereo not given) | inactive
O=C1CCO1 | inactive
[Cl-].[Cl-].[Hg+2] | 10 µM (active)
O=C1C=CC(=O)C=C1 | inactive

Target: Alpha-galactosidase (Coffea arabica) (UniProt Q42656)
Assay: Counterscreen for Glucocerebrosidase Inhibitors: qHTS Assay for Coffee Bean alpha-Galactosidase at pH 4.5 (AID 957)
Conditions: purified coffee bean alpha-galactosidase, fluorogenic substrate; series mostly up to 76.9 µM
How it was run: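 Coffee bean enzyme (2 nM) with 80 uM 4-methylumbelliferyl alpha-D-galactopyranoside in 50 mM citric acid, 0.005% Tween-20, pH 4.5, 20 min at room temperature; compounds 0.7 nM–77 uM. Stopped at pH 10, fluorescence 365/440 nm; AC50 from Hill fits.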

Chain of Alpha-galactosidase (Coffea arabica) (Q42656 whole entry, looked up): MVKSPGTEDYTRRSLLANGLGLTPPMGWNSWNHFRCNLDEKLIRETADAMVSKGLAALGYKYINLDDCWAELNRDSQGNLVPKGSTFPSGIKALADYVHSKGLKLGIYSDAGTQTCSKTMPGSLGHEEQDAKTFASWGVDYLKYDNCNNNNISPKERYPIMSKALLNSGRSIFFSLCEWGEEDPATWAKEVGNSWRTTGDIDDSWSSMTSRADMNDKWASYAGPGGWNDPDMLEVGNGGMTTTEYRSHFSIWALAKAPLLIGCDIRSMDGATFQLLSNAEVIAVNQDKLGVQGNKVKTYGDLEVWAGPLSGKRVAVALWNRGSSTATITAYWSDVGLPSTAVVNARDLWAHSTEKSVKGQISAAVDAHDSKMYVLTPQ

SMILES | outcome
C[N+](C)(C)CC#CCOC(=O)Nc1cccc(Cl)c1 | inactive
Cc1sc2ccccc2c1CC1=NCCN1 | inactive
Cc1[nH]c2ccc(O)cc2c1CCN | inactive
N#CCCN | inactive
COc1ccc2[nH]c3c(c2c1)CCNC3 | inactive
O=[N+]([O-])c1cc(O)c(O)c([N+](=O)[O-])c1 | inactive

Test system: not listed separately
Assay: MultiTox-Fluor Cytotoxicity Assay - LYMP1-003 - Dead Cells (AID 961);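 note: cells exposed to compound for 16 h at 37 °C; nearly all actives have a fitted effect of over 70% in size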
Conditions: LYMP1-003 lymphoblastoid cells, dead-cell protease fluorescence; series mostly up to 92.2 µM
How it was run: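 Human lymphoblastoid LYMP1-003 cells (2500/well) were treated with compounds for 16 hr at 37 C in complete medium. Dead-cell protease release was read by bis-AAF-R110 fluorescence (Ex/Em 485/520). AC50 came from Hill fits, normalized to DMSO and 15 uM tetraoctylammonium bromide.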

SMILES | Potency
COc1ccc2c(c1OC)C(=O)OC2C1c2cc3c(cc2CCN1C)OCO3 (stereo not given) | inactive
O=C1CCO1 | inactive
O=C1C=CC(=O)C=C1 | inactive

Test system: not listed separately
Assay: MultiTox-Fluor Cytotoxicity Assay - LYMP1-003 - Live Cells (AID 962);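 note: cells exposed to compound for 16 hours at 37 °C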; note: potency is the fitted concentration of half-maximal effect
Conditions: LYMP1-003 lymphoblastoid cells, MultiTox-Fluor live-cell protease fluorescence; series mostly up to 92.2 µM
How it was run: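 LYMP1-003 lymphoblastoid cells, 2500/well in complete medium, treated 16 h at 37 C; live-cell protease cleavage of GF-AFC read by fluorescence (Ex/Em 405/510) after 60 min reagent; AC50 from Hill fits of concentration-response.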

SMILES | Potency
COc1ccc2c(c1OC)C(=O)OC2C1c2cc3c(cc2CCN1C)OCO3 (stereo not given) | inactive
O=C1CCO1 | inactive
[Cl-].[Cl-].[Hg+2] | 15.8 µM (active)
O=C1C=CC(=O)C=C1 | inactive

Test system: not listed separately
Assay: Cell Viability - LYMP1-003 - Assay at 24 hr (AID 963); note: potency is the fitted concentration of half-maximal effect
Conditions: LYMP1-003 lymphoblastoid cell viability; series mostly up to 92.2 µM
How it was run: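 Human lymphoblastoid LYMP1-003 cells, 2500/well, treated 24 h at 37 C in complete medium. Viability read as intracellular ATP by CellTiter-Glo luminescence after 30 min at room temperature; AC50 from Hill-equation fits of qHTS concentration-response.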

SMILES | Potency
COc1ccc2c(c1OC)C(=O)OC2C1c2cc3c(cc2CCN1C)OCO3 (stereo not given) | inactive
O=C1CCO1 | inactive
[Cl-].[Cl-].[Hg+2] | 7.94 µM (active)
O=C1C=CC(=O)C=C1 | inactive

Test system: not listed separately
Assay: Cell Viability - LYMP1-003 - Assay at 40 hr (AID 964); note: nearly all actives have a fitted effect of over 60% in size; note: potency is the fitted concentration of half-maximal effect
Conditions: LYMP1-003 lymphoblastoid viability; series mostly up to 92.2 µM
How it was run: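 LYMP1-003 human lymphoblastoid cells, 2500/well, preincubated 5 h at 37 C, then treated with compound for 40 h at 37 C. Intracellular ATP read by CellTiter-Glo luminescence after 30 min at room temperature; AC50 from Hill-equation fits.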

SMILES | Potency
COc1ccc2c(c1OC)C(=O)OC2C1c2cc3c(cc2CCN1C)OCO3 (stereo not given) | inactive
O=C1CCO1 | inactive
[Cl-].[Cl-].[Hg+2] | 1 µM (active)
O=C1C=CC(=O)C=C1 | inactive

Test system: not listed separately
Assay: Cell Viability - LYMP2-003 (AID 965);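 note: cells exposed to compounds for 24 h before reading; nearly all actives have a fitted effect of over 50% in size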; note: potency is the fitted concentration of half-maximal effect
Conditions: LYMP2-003 lymphoblastoid cell viability; series mostly up to 92.2 µM
How it was run: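 Seed 2500 lymphoblastoid cells/well; incubate 5 hr, 37 C; add compounds; incubate 24 hr, 37 C; add CellTiter-Glo, 30 min RT; read luminescence. AC50 from Hill fit.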

SMILES | Potency
COc1ccc2c(c1OC)C(=O)OC2C1c2cc3c(cc2CCN1C)OCO3 (stereo not given) | inactive
O=C1CCO1 | inactive
[Cl-].[Cl-].[Hg+2] | 0.794 µM (active)
O=C1C=CC(=O)C=C1 | inactive

Test system: not listed separately
Assay: Cell Viability - LYMP2-004 (AID 966); note: nearly all actives have a fitted effect of over 65% in size; note: potency is the fitted concentration of half-maximal effect
Conditions: LYMP2-004 lymphoblastoid cell viability, qHTS; series mostly up to 92.2 µM
How it was run: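 Lymphoblastoid LYMP2-004 cells, 2500 per well, were preincubated for 5 hr and then treated with compound for 24 h at 37 C in complete medium. Viability was read as cellular ATP by CellTiter-Glo luminescence, and AC50 values were taken from Hill fits to concentration-response data.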

SMILES | Potency
COc1ccc2c(c1OC)C(=O)OC2C1c2cc3c(cc2CCN1C)OCO3 (stereo not given) | inactive
O=C1CCO1 | inactive
[Cl-].[Cl-].[Hg+2] | 0.251 µM (active)

Test system: not listed separately
Assay: Cell Viability - LYMP2-005 (AID 967); note: potency is the fitted concentration of half-maximal effect
Conditions: LYMP2-005 lymphoblastoid cell viability; series mostly up to 92.2 µM
How it was run: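 Acute cytotoxicity is scored as a concentration-dependent drop in intracellular ATP in human lymphoblastoid LYMP2-005 cells after 24 h compound treatment. ATP is quantified by luciferase luminescence, and AC50 is derived by Hill-equation modelling.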

SMILES | Potency
COc1ccc2c(c1OC)C(=O)OC2C1c2cc3c(cc2CCN1C)OCO3 (stereo not given) | inactive
O=C1CCO1 | inactive
[Cl-].[Cl-].[Hg+2] | 0.501 µM (active)
O=C1C=CC(=O)C=C1 | inactive

— PubChem BioAssay (NCATS)
